In the library only some 21% were active in any assay of this set; here they are far more common.
CHX counter: counter-screen for Shiga toxin inhibitors: cycloheximide protein synthesis inhibition. cell reporter, cycloheximide protein synthesis inhibition counterscreen. max response, %. 300,000 tested, 12% active; in the data active means max response mostly above about 13%, no sharp cut-off; inactive means mostly below about 14%; further: read at 38.3 µM for the half of the compounds with a filed dose
SARS PLpro yeast: blocks SARS-CoV papain-like protease in a yeast assay; Potency, µM (series often up to 32.9 µM), actives largely listed as activators; 330,000 tested, 0.19% active; S. cerevisiae expressing SARS-CoV PLpro, growth rescue; further: nearly all actives have a fitted effect of over 55% in size
Pf growth 96h: P. falciparum growth inhibition at 96 hour, primary screen for plastid delayed-death inhibitors. P. falciparum luciferase reporter growth, 96 h. Potency, µM (top dose mostly 28.7 µM), hits mostly inhibitors. 320,000 tested, 6.9% active. AID 504834; active means well fitted inhibition curve with a large enough effect; inconclusive means small, poorly fitted or top-dose-only effect, or another doubt; inactive means no such curve, though single readings can be large or run the other way
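96 h incubation, 37 C, 5% CO2, of luciferase-reporter P. falciparum-infected RBCs (2% hematocrit, 0.05% parasitemia final) with test compounds; endpoint luminescence.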
Pf growth 48h: inhibits P. falciparum growth in the first generation, 48 h | P. falciparum luciferase growth in erythrocytes, 48 h | Potency, µM (doses to about 28.7 µM), most hits filed as inhibitors | 310,000 tested, 5.9% active; active means well fitted inhibition curve with a large enough effect; inconclusive means small, poorly fitted or top-dose-only effect, or another doubt; inactive means no such curve, though single readings can be large or run the other way
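In quantitative HTS format, infected erythrocytes bearing luciferase-reporter parasites were treated for a single generation at 37 C. Luminescence after adding detection reagent served as the growth measure.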
Shiga toxin inh: inhibitors of Shiga toxin in Vero cells; Vero cells, Shiga toxin protein synthesis inhibition reporter; inhibition, % at 38.7 µM; AID 2315; 290,000 tested, 9.2% active; in the data active means inhibition mostly above about 28%, no sharp cut-off; inactive means mostly below about 43%
NS1 inh: inhibitors of influenza NS1 protein function. Potency, µM (doses to about 46.1 µM). AID 2326. 270,000 tested, 0.4% active; further: actives are rising curves; nearly all actives have a fitted effect of over 50% in size
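Compounds were scored for reversing the slow growth caused by influenza A NS1 in S. cerevisiae, measured by optical density at 600 nm. Assay medium contained 2% galactose at pH 6.0; NS1-free yeast of the same strain were the positive control.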
Each line names hits and unclear results; the compound was inactive in the other large screens. Unless noted, the call rests on the fitted dose curve.

COc1ccc(Nc2nnc(SCC(=O)Nc3ccc4[nH]c(=O)[nH]c4c3)s2)cc1	none
CC(=O)Nc1ccc(S(=O)(=O)NCCCN2CCN(Cc3ccccc3)CC2)cc1Cl	none
CC1Cc2nc(SCC(=O)c3ccccc3)n(Cc3ccccc3)c(=O)c2S1 (configuration not stated)	CHX counter 14, Pf growth 96h inconclusive, Pf growth 48h inconclusive, Shiga toxin inh 41
Cc1ccc(NC(=O)N2CCCC2C(=O)NCC2CCCO2)cc1 (configuration not stated)	none
C=CCN(C(=O)CSc1nnnn1C)c1nc(-c2ccccc2)cs1	none (no result: CHX counter, Shiga toxin inh, NS1 inh)
COC(=O)Cn1c(=O)c2c(nc3n2CCCN3CCc2ccccc2)n(C)c1=O	Pf growth 96h inconclusive
COc1ccc2c(CC(=O)Nc3ccc(OC)nc3)coc2c1	none (no result: NS1 inh)
O=C1c2ccccc2NC(c2ccccn2)N1c1ccc(Cl)cc1 (configuration not stated)	CHX counter 31, Shiga toxin inh 71
Cc1ccc(Cn2ccc(NC(=O)c3cc(-c4cccs4)on3)n2)cc1	Pf growth 96h inconclusive, Pf growth 48h 10µM
COc1cccc(S(=O)(=O)NCc2ccc3c(c2)OCO3)c1	none (no result: Pf growth 48h)
O=c1c(Cl)c(N2CCOCC2)cnn1-c1nc2ccccc2[nH]1	CHX counter 24.2, Shiga toxin inh 73.4 (no result: NS1 inh)
Cc1oc2cc3c(C(=O)N4CCCCC4)c(C)oc3cc2c1C(=O)N1CCCCC1	CHX counter 53 (no result: Pf growth 96h, Pf growth 48h)
NOCc1ccccc1	CHX counter 32.2 (no result: SARS PLpro yeast, Pf growth 96h, Pf growth 48h, NS1 inh)
Cc1nc(Sc2ccc(Br)cc2)c(C#N)c(C)c1[N+](=O)[O-]	Pf growth 96h 9.28µM, Pf growth 48h inconclusive
Cc1ccc([N+](=O)[O-])cc1NC(=O)c1ccc(C(C)(C)C)cc1	Pf growth 96h inconclusive, Pf growth 48h inconclusive
CCCCn1nnc(NC(=S)NC(=O)c2ccc(-c3cccc(Cl)c3Cl)o2)n1	none
O=Cc1c(C(=O)O)n(CC(=O)O)c2ccccc12	none
Cc1ccccc1C(=O)NC(C(N)=O)P(=O)(OC(C)C)OC(C)C (configuration not stated)	none
Cc1ccc(OCC(=O)c2cc(C)n(-c3ccccc3)c2C)c([N+](=O)[O-])n1	CHX counter 45.5, Shiga toxin inh 64.0
Cc1c(Br)cnn1C(C)C(=O)N1CCN(c2ccc(F)cc2)CC1 (configuration not stated)	Pf growth 96h inconclusive, Pf growth 48h inconclusive (no result: CHX counter, Shiga toxin inh, NS1 inh)
C#CCCOC(=O)Nc1ccccc1	CHX counter active, Pf growth 96h inconclusive
COc1ccc(C(=O)Nc2ccc3c(c2)C(=O)N(C)C3=O)cc1OC	CHX counter 17, Shiga toxin inh 32
CCC(=O)Nc1ccc(/C=C(\C(C)=O)C(=O)c2ccccc2)cc1	Pf growth 48h inconclusive
CC(C)(C)C(=O)Nc1ccc(S(=O)(=O)Nc2nccs2)cc1	none (no result: Pf growth 48h)
COc1ccc(NC(=S)NC(NC(=O)c2cccc3ccccc23)C(Cl)(Cl)Cl)c([N+](=O)[O-])c1 (configuration not stated)	Pf growth 96h 1.5µM (no result: Pf growth 48h)
CCN(CC)S(=O)(=O)c1ccc(N2CCCC2)c(NC(=O)CN2C(=O)NC3(CCCC3)C2=O)c1	Pf growth 96h inconclusive, Pf growth 48h inconclusive (no result: CHX counter, Shiga toxin inh, NS1 inh)
Nc1ccc(-c2nc3ccccc3s2)cn1	Shiga toxin inh 104
O=c1[nH]c(=O)n(Cc2ccccc2)c2nc(-c3ccco3)cc(C(F)(F)F)c12	Pf growth 96h 5.9µM, Pf growth 48h inconclusive
O=[N+]([O-])c1cc(S(=O)(=O)N2CCCC2)ccc1OCCOc1ccccc1	Pf growth 96h inconclusive (no result: CHX counter, Shiga toxin inh, NS1 inh)
CCOc1ccc(-c2nc(C#N)c(NCc3ccc4c(c3)OCO4)o2)cc1	Pf growth 96h 8.3µM
O=C(COC(=O)c1cc(S(=O)(=O)N2CCOCC2)cs1)c1ccccc1	Pf growth 96h 9.3µM
CC[n+]1c(/C=C/c2ccc(OC(C)=O)c(OC)c2)ccc2ccccc21	CHX counter 40, Pf growth 96h inconclusive, Pf growth 48h inconclusive, Shiga toxin inh 61
Cc1cc(/C=C2\NC(=O)N(Cc3ccc(Cl)cc3)C2=O)c(C)n1C	Pf growth 96h inconclusive, Pf growth 48h 9.28µM
COc1ccccc1NC(=O)C1=C(C)Nc2nc(-c3ccc(N(C)C)cc3)nn2C1c1ccncc1 (configuration not stated)	Pf growth 96h 9.3µM, Pf growth 48h 15µM
S=c1[nH]nc(-c2ccncc2)n1/N=C/C(Cl)=C\c1ccccc1	CHX counter 24, Pf growth 48h inconclusive, Shiga toxin inh 61

Screens (PubChem BioAssay)
